Compounds with a hit are over-represented: about 7.5% of the library has one in this group of screens.
Rab9 promoter act = Rab9 promoter activation. Huh7 Rab9 promoter-luciferase reporter, luminescence, 24 h. Potency, µM (highest dose often 9.22 µM), inactives show top-dose activation, negative = inhibition, hits mostly activators. 2.8% of 320,000 active. AID 485297; note: % of control where 0% means no effect; nearly all actives have a fitted effect of over 60% in size
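Huh7 cells stably carrying Rab9 promoter–luciferase reporter, plated 1500 cells/well, compound added after 2 h and incubated 24 h at 37 °C; luciferase luminescence then read after 10 min with detection reagent.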
FLuc counter = counter-screen for miR-21 project: firefly luciferase inhibitors or activators; Potency, µM (highest dose often 57.5 µM), inactives show at the top dose activity change, negative = inhibition, most hits filed as inhibitors; AID 588342; purified FLuc, Km substrates, luminescence inhibition; P08659; 6.9% of 360,000 active;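 note: plate controls were vehicle for no effect and reference inhibitor for full effect; nearly all actives have a fitted effect of over 55% in size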
Target sequence (P08659 whole entry, looked up): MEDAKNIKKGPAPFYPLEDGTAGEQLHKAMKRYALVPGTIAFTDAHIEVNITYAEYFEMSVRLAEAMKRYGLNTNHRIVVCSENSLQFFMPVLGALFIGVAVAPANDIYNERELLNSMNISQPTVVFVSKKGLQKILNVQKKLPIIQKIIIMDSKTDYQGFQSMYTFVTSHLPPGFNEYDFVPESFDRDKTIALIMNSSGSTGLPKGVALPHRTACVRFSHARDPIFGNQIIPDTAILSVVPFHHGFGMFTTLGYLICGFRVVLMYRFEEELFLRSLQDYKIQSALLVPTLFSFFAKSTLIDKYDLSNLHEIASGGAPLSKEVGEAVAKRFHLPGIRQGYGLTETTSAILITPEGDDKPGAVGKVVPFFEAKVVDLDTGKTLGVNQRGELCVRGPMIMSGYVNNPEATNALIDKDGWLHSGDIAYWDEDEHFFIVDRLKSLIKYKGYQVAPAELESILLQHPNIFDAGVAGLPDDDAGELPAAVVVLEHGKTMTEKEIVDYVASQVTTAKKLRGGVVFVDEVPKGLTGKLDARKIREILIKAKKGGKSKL
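Biochemical qHTS of compounds, final roughly 60 µM downward over six points, against 10 nM purified firefly luciferase using Km concentrations of substrates (10 uM D-luciferin, 10 uM ATP) in Tris acetate pH 7.5 buffer; luminescence output.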
NPC1 prom act = activators of NPC1 promoter; 2.4% of 320,000 active; Potency, µM (doses to about 9.22 µM), without a hit: at the top dose activation, usual class: activators; AID 485313; Huh7 NPC1 promoter luciferase reporter, 24 h; note: % of control where 0% means no effect; nearly all actives have a fitted effect of over 60% in size
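Luminescence from an NPC1 promoter-driven luciferase reporter in stably transfected Huh7 cells was measured after 24 h compound treatment at 37 °C, followed by 10 min ambient incubation with luciferase detection reagent.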
Luc counter = Kinase-Glo luciferase inhibition (counter-screen); Kinase-Glo luciferase, ATP luminescence, 8 min; Q27757; Potency, µM (highest dose often 38.3 µM), inactives show at the top dose activity change, negative = inhibition, usual class: inhibitors; 0.28% of 200,000 active; note: % is set by controls: 0 for no effect and ±100 for the full control effect; nearly all actives have a fitted effect of over 60% in size
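Luminescence was the read-out, taken after 8-minute incubation at ambient temperature. Luciferase turned over luciferin with 10 uM ATP in imidazole pH 7.2 buffer containing KCl, MgCl2, Tween 20 and BSA.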
SMN2 splice enh = SMN2 splice variant enhancement; 2.8% of 210,000 active; Potency, µM (series often up to 46.1 µM), for inactives: at the highest dose activity change, positive = activation, most hits filed as activators; HEK293 SMN2-luciferase splicing reporter, luminescence, 30-36 h; note: % of control where 0% means no effect; nearly all actives have a fitted effect of over 55% in size
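HEK293 cells carry an SMN2 minigene-luciferase reporter in which exon 7 inclusion puts luciferase in frame. Cells were seeded at 2000 cells/well, attached for 10-12 hours, then exposed to compounds for 30-36 hours at 37C before ONE-Glo luminescence.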
ELG1 genotox = inducers of genotoxicity in HEK293T ELG1-luciferase cells. HEK293T ELG1-luciferase reporter, luminescence, 16 h. Potency, µM (top dose mostly 46 µM), without a hit: at the top dose activity change, positive = activation, hits mostly activators. 1.3% of 330,000 active. AID 504466; note: % of control where 0% means no effect; nearly all actives have a fitted effect of over 60% in size
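Cells (2,000/well) expressing the ELG1-luciferase fusion are dosed by pin tool and kept 16 hr at 37 °C, 5% CO2. Signal comes from ONE-Glo luciferase reagent after 30 min at room temperature.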
Numbers without * were called inactive; u = inconclusive; x = no result given; [ ] = dose if it differs, or a comment. Calls come from the whole dose curve; as a rule, active = well fitted curve in the direction sought with a large enough effect; inconclusive = small, poorly fitted or top-dose-only effect, or another doubt; inactive = no such curve, though single readings can be large; an effect the other way counts as inactive or inconclusive. Potency is the fitted concentration of half-maximal effect.

SMILES | Rab9 promoter act | FLuc counter | NPC1 prom act | Luc counter | SMN2 splice enh | ELG1 genotox
Cc1cc2c(NCc3ccccc3)ncnc2s1 | -27% | 3% | -17% | x | x | -6%
COc1cc(Cl)c(C)cc1NC(c1ccccc1)c1nnc(-c2ccccc2Cl)o1 (stereo not given) | x | u | x | x | -10% | x
Cc1ccc(NC(=O)Nc2ccc3c(c2)OCO3)nc1 | 2.5µM* | 6.7µM* | 3.2µM* | -3% | 13µM* | u
Cc1cccc(C(=O)Oc2ccc(/C=N/NC(=O)c3cc(O)cc(O)c3)cc2)c1 | 4% | u | -1% | x | x | 7%
CC1CN(S(=O)(=O)c2cccc(C(=O)Nc3ccc(S(=O)(=O)NC4=NCCCCC4)cc3)c2)CC(C)O1 (stereo not given) | -2% | 6% | 1% | x | x | u
COc1cccc([C@@H]2Oc3ccc(Br)cc3C(=O)[C@H]2OC(=O)Nc2ccc(C)c(Br)c2)c1 | x | x | x | 6% | -4% | x
Cc1ccc(-n2c(-c3ccccc3)c[n+]3c2CCc2ccccc2-3)c(C)c1 | -44% | -2% | -46% | 0% | -87% | -12%
COCCNC(=O)c1cc(Sc2ccc(F)cc2F)nc2ccccc12 | x | -8% | x | x | x | x
CCN(CC)S(=O)(=O)c1cccc(C(=O)N/N=C/c2ccccn2)c1 | 1% | u | -4% | -1% | 3% | 0%
COC(=O)c1nc(-c2ccccc2)oc1N1CCOCC1 | 0% | -5% | -10% | 0% | 10% | 2%
Cc1nc2nc(-c3ccc(F)cc3)cn2nc1C | 0.28µM* | 2.1µM* | u | x | x | 1.6µM*
Cc1cc(C(=O)Cn2nc(C(=O)O)c3ccccc3c2=O)c(C)n1-c1ccc(F)cc1 | 20% | 2.7µM* | 21% | 0% | u | u
Cc1ccc(OC(F)F)c(NC(=O)Nc2ccc3c(c2)OCO3)c1 | 6% | u | 4% | x | x | -5%
O=C(Nc1nnc(-c2ccccc2F)s1)Nc1ccccc1F | 2µM* | 6% | u | 2% | u | 11%
CCc1ccc(C2c3c(oc4ccc(F)cc4c3=O)C(=O)N2CCc2ccc(OC)cc2)cc1 (stereo not given) | x | 2% | x | x | 5% | x
COc1ccc(C=C2C(=O)c3ccccc3C2=O)cc1O | -2% | 3.4µM* | 0% | 7.9µM* | 20% | -2%
COc1cc2ccccc2cc1C(=O)Nc1ccccc1Cl | 26% | 3.4µM* | u | x | x | u
O=C(Nc1ccc2c(c1)CCCN2C(=O)c1cccs1)c1cccc(C(F)(F)F)c1 | x | -3% | x | x | x | x
CC1(c2ccccc2)CC(C)(C)N2C(=O)Cc3cccc1c32 (stereo not given) | 1% | u | -4% | x | x | -6%
N#C/C(=C\c1ccc(OC(F)F)cc1)C(=O)N1CCCCC1 | -6% | 13µM* | 0% | x | x | 15%
CCc1cccc(C)c1NC(=O)C(CC)n1ncn2c(cc3cc(C)ccc32)c1=O (stereo not given) | x | -2% | x | x | -8% | x
COC(=O)c1ccc(-c2cc(C(=O)O)c3cc4c(cc3n2)OCCO4)cc1 | -1% | 4.8µM* | 3% | -3% | 7% | u
CCOC(=O)c1sc2ccccc2c1S(=O)(=O)NCc1ccccc1OC | x | -12% | x | x | x | x
O=C(Nc1ccc(F)cc1Cl)C1CCN(c2ncnc3c2nc2n3CCCCC2)CC1 | x | 4% | x | x | x | x
COc1ccc2nc(N/C(N)=N/S(C)(=O)=O)nc(C)c2c1 | 14% | 15µM* | 17% | x | x | u
O=C(CCN1C(=O)/C(=C/c2cccs2)SC1=S)Nc1ccc(C(=O)O)c(O)c1 | -1% | 17µM* | -2% | x | x | 2%
CCCCCC(=O)N1CC2(CC(c3cccc(NC(=O)COc4ccc(Cl)cc4)c3)=NO2)C[C@@H]1C(N)=O (stereo not given in full) | -5% | 13µM* | -1% | x | x | -10%
CC1=CC(C)=Nc2ccc(C)cc2N1 | 9% | 15µM* | 8% | -2% | 1% | 7.1µM*
Cc1ccc(CONC(=O)c2cccc(C)c2)cc1 | u | u | 16% | x | x | -1%

Screening results: PubChem BioAssay, National Center for Advancing Translational Sciences (NCATS)
